# Source: ChEMBL document CHEMBL1201862, “PubChem BioAssay data set” (2004)
# Hit rate of the full screen: of about 400,000 compounds, about 2,100 (0.53%) were called active. Roughly 14% stayed inconclusive and do not appear here. How the calls were made is not given here. The full list was thinned out, with actives kept by preference.
# Target: Ataxin-2 (Homo sapiens) (UniProt Q99700)
# Test: qHTS for Inhibitors of ATXN expression.
# Assay type: functional
# Chain of Ataxin-2 (Homo sapiens) (Q99700 whole entry): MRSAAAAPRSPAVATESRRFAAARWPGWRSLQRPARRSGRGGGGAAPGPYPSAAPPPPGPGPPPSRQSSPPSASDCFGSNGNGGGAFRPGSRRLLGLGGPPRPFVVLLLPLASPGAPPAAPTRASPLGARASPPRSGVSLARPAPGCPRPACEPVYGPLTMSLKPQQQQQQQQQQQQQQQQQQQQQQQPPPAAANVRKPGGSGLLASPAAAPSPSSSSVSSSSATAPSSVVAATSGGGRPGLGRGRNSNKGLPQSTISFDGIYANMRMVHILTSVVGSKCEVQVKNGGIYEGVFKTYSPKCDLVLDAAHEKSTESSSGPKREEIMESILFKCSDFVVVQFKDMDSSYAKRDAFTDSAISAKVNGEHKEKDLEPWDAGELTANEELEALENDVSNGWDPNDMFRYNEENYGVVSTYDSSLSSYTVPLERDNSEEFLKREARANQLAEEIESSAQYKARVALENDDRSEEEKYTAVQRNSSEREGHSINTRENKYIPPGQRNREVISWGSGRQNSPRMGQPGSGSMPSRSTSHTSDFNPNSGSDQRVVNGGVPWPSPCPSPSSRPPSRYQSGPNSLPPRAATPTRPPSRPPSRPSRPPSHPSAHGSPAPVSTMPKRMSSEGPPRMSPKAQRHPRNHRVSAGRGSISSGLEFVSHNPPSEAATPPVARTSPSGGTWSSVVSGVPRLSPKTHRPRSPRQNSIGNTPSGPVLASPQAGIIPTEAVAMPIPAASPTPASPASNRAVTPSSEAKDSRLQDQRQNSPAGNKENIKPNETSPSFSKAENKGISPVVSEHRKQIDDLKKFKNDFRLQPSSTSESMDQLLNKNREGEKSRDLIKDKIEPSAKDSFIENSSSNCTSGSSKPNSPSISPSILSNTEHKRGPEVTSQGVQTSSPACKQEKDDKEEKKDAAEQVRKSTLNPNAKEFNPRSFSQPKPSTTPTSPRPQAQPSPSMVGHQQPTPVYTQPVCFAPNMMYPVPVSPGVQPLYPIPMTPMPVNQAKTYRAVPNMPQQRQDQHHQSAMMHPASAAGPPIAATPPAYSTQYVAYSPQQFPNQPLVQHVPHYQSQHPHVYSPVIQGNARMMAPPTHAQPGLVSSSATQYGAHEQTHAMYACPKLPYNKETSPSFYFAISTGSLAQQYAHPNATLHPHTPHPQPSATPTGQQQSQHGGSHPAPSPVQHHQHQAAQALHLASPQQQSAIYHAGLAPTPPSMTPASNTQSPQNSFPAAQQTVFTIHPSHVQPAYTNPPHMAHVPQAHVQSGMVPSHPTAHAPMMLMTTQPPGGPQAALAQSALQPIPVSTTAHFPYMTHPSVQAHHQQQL
row,SMILES,Potency
1,COc1ccc(CN2C(=O)/C(=C\NNC(=O)c3cccnc3)c3ccccc3C2=O)cc1,inactive
2,COc1ccc(CN2C(=O)c3cccnc3C2=O)cc1S(=O)(=O)NCc1ccc(C)o1,inactive
3,COc1ccc(C2=NN(c3ccc(C(=O)O)cc3)C(c3ccc(OC)c(OC)c3)C2)cc1 (stereo unspecified),inactive
4,CC(=O)Nc1ccc(CNc2nc(NCCN(C)C)nc3cc(-c4ccccc4)sc23)cc1,31.6 µM (active)
5,CCOc1ccc(C(C)NC(=O)c2cccs2)cc1OCC (stereo unspecified),inactive
6,CCCc1c(-c2ccccc2Br)ncn1Cc1ccccc1OC,31.6 µM (active)
7,Cc1cc(Nc2ccc(F)cc2)n2c(nc3ccccc32)c1C#N,inactive
8,Cn1c(-c2c(N)n(CCc3ccccc3)c3nc4ccccc4nc23)nc2ccccc21,inactive
9,Cc1n[nH]c(-c2cccnc2)c1N=NN(C)C,23.8 µM (active)
10,Cc1ccc(-n2c(C)cc(/C=N/NC(=O)Cn3c4ccccc4c(=O)c4ccccc43)c2C)cc1,inactive
11,COc1ccccc1C(=O)CSc1ccccn1,inactive
12,O=C(C=Cc1ccccc1F)c1ccccc1,31.6 µM (active)
13,C=CCc1c(O)c(CC)cc2c(C)cc(=O)oc12,inactive
14,Clc1ccc(/C=C/c2ncc3ccccn23)cc1,inactive
15,O=C(NNC(=O)NC1CCCCC1)NC1CCCCC1,inactive
16,CCOc1ccccc1C(=O)N(Cc1ccccc1)Cc1cc2cc3c(cc2nc1O)OCCO3,35.5 µM (active)
17,c1csc(CNc2nc(Oc3ccncc3)c3sccc3n2)c1,inactive
18,COc1ccc2ccc3cccc[n+]3c2c1,inactive
19,CN(C)/C=C1\C=C2C(=O)c3ccccc3N2C1=O,inactive
20,CC(C)c1ccc(/C=C(\NC(=O)c2ccccc2)C(=O)NCCCn2ccnc2)cc1,inactive
21,Cc1ccc(C23OCCN2CCn2nc4ccccc4c23)cc1 (stereo unspecified),inactive
22,N#Cc1nc(/C=C/c2ccccc2)oc1NCCCN1CCOCC1,inactive

row,SMILES,Potency
1,CC(C)c1ccc(NC(=O)Nc2nc(C(N)c3ccccc3Cl)cs2)cc1 (stereo unspecified),35.5 µM (active)
2,Cc1cnc(NC(=O)c2cc(-c3ccccc3)nn2-c2ccccc2)s1,inactive
3,CCc1cc2c(CN3CCN(CCO)CC3)cc(=O)oc2cc1O,inactive
4,Cc1ccc(NC(=O)c2[nH]cnc2C(=O)NCCCCCNC(=O)OC(C)(C)C)cc1,39.8 µM (active)
5,CC(C)NC(=O)Cn1cc(C(=O)C2CC2)c2ccccc21,inactive
6,O=C(/C=C/c1ccc(N2CCC(c3ccccc3)=N2)cc1)c1ccccc1,inactive
7,CCOC(=O)C1CCCN(CC(=O)Nc2nc(-c3ccccc3)cs2)C1 (stereo unspecified),inactive
8,CCOC(=O)c1c(NC(=O)c2ccccc2Cl)sc2c1CCc1ccccc1-2,inactive
9,COc1ccc(C(=O)C2CCCN(C(=O)c3csc(SC)n3)C2)cc1F (stereo unspecified),inactive
10,CCc1ccc(-c2cc(C(F)(F)F)n3nc(C(=O)Nc4c(C)nn(Cc5ccc(F)cc5)c4C)cc3n2)s1,inactive
11,O=C(OCCC12CC3CC(CC(C3)C1)C2)c1ccc(NCc2cc(O)ccc2O)cc1,10 µM (active)
12,O=C(NCC(=O)N1CCC2(CC1)NCCc1[nH]cnc12)c1cccc(Cl)c1,inactive
13,Nc1[nH]c(C(=O)c2ccccc2)c(-c2ccccc2C(F)(F)F)c1C(=O)NCCc1c[nH]c2ccccc12,25.1 µM (active)
14,SC1=C2CCCCCC2=NC2(CCCCCC2)S1,44.7 µM (active)
15,C[C@H](NC(=O)c1[nH]cnc1C(=O)NCc1ccc(CNC(=O)OC(C)(C)C)cc1)C(=O)OCc1ccccc1,25.1 µM (active)
16,COC(=O)c1ccc(CO/N=C/c2ccc(OC)cc2)o1,inactive
17,COc1ccc(Oc2ccc(/C=C/C(=O)c3ccc(O)cc3)cc2[N+](=O)[O-])cc1,28.2 µM (active)
18,COC(=O)c1sc(-c2ccc(C(C)(C)C)cc2)cc1NC(=O)/C=C/C(=O)O,39.8 µM (active)
19,Cc1oc2c(c1C(=O)c1ccccc1)C(=O)C(=O)c1ccccc1-2,3.98 µM (active)
20,Cc1cc(C2(c3ccc(O)c(C)c3)C(=O)N(C)c3ccc(Br)cc32)ccc1O,44.7 µM (active)
21,CCCCn1c(NC(=O)c2ccccc2)c(C#N)c2nc3ccccc3nc21,inactive
22,COc1cccc2sc3cc(NCC[C@@H]4CCCN4C)ccc3c(=O)c12,inactive

row,SMILES,Potency
1,CN(C)/C=N/c1nc2nccc(-c3ccccn3)n2n1,inactive
2,CC(C)C(OC(=O)c1ccccc1)c1nccc2ccccc12 (stereo unspecified),inactive
3,Cn1c(SCc2ccccc2F)nc2ccccc2c1=O,inactive
4,CC(=O)c1sc(N/N=C/c2ccc(C(C)C)cc2)nc1C,inactive
5,NC(c1csc(Nc2ccc(C(=O)c3ccccc3)cc2)n1)C1CCCCC1 (stereo unspecified),31.6 µM (active)
6,CSc1nn(Cc2ccc(Br)cc2)c(N(C(C)=O)C(C)=O)c1S(=O)(=O)c1ccccc1,28.2 µM (active)
7,CC(=O)NC(Cc1ccccc1C)C(=O)NC1CCN(C(=O)NCc2ccccc2)CC1 (stereo unspecified),inactive
8,COc1cc(/C=C2\C(=N)N3N=C(CC(=O)N4CCOCC4)SC3=NC2=O)cc(OC)c1O,inactive
9,CCCCNC(=O)c1cc2c(=O)n3cccc(C)c3nc2n(Cc2ccncc2)c1=N,inactive
10,Cc1ccc(-c2cc(C#N)c(=O)n(Cc3c(Cl)cccc3Cl)c2)cc1,inactive
11,CC1=C(C(=O)N(C(C)C)C(C)C)CC(CC(=O)NCCCCc2ccccc2)C(=O)N1CCC1=CCCCC1 (stereo unspecified),39.8 µM (active)
12,Cn1cc(/C=C2\SC(=S)N(NC(=O)c3ccccc3)C2=O)c2ccccc21,inactive
13,COc1cc2c3nnc(-c4ccccc4)c-3cn(Cc3ccc(F)cc3)c2cc1OC,inactive
14,Cn1c2ccccc2n2c(=O)cc(-c3ccccc3)c(C#N)c12,inactive
15,O=C1c2cccc3c([N+](=O)[O-])ccc(c23)C(=O)N1Cc1cccnc1,inactive
16,Cc1nc(-c2ccccc2)sc1-c1ccnn1C,inactive
17,CC1(C)CC(NC(=O)c2sc3cc(Cl)ccc3c2Cl)CC(C)(C)N1,inactive
18,CN1CCN(c2nc(-c3ccc(Cl)cc3)nc3ccccc23)CC1,inactive
19,CCc1nnc(NC(=O)c2ccc(Br)o2)s1,inactive
20,Cc1cccc(N2C(=O)/C(=C\Nc3ccccc3)c3ccccc3C2=O)n1,inactive
21,CC(=O)NCCNC(=O)c1ccc(Sc2ccccc2)c([N+](=O)[O-])c1,inactive
22,O=[N+]([O-])c1ccc(Cc2ccccn2)c([N+](=O)[O-])c1,inactive
